Screens as filed in PubChem BioAssay.
HIV RNase H inh-1 – inhibitors of HIV-1 reverse transcriptase RNase H; RT-RNase H RNA/DNA duplex cleavage, fluorescence; inhibition, % at 10 µM; 1.9% of 65,000 active; AID 565; in the data active = inhibition above about 50%
HIV RNase H inh-2 – confirmation of HIV-1 reverse transcriptase RNase H inhibitors; shares compounds with HIV RNase H inh-1; Recombinant RT RNase H, fluorescent RNA/DNA duplex cleavage; inhibition, % at 10 µM; 39% of 1,000 active; in the data active = inhibition above about 48%; inconclusive = no clear call, values can overlap the other calls
Starred values were filed as active, the others as inactive; ? = inconclusive. The entries come from a sample that favours hits as a whole.

SMILES	HIV RNase H inh-1	others
c1ccc(OCc2nn3c(C4CCCCC4)nnc3s2)cc1	64*	HIV RNase H inh-2=29
c1ccc2sc(SCc3ccc(-c4nnco4)cc3)nc2c1	-20
COc1ccccc1-c1coc2cc(O)cc(O)c2c1=O	-2
CCCOc1ccc(C2C(=O)N(C3CCCCC3)CC(=O)N2C2CC2)cc1OC (stereo not given)	-2
COc1ccccc1NC(=O)C1=C(C)NC(SCC(=O)c2ccc(C)cc2)=C(C#N)C1c1ccco1 (stereo not given)	59*	HIV RNase H inh-2=39
CC(=O)C1=C(C)NC(SCSc2ccccc2)=C(C#N)C1c1cccnc1 (stereo not given)	-75
CC(C)OC(=O)c1c2nc3ccccc3nc2n2c1[nH]c(=O)c1ccccc12	-17
CCOC(=O)Cn1c(=O)oc2cc(S(=O)(=O)NCCc3ccc(OCC)c(OCC)c3)ccc21	1
CCOC(=O)N1CC=C2C(C#N)=C(N)C(C#N)(C#N)[C@H](c3ccc(OC(C)C)c(OCC)c3)[C@H]2C1	89*	HIV RNase H inh-2=76*
Cc1ccc(C)c(-n2nnnc2SCC(=O)NCCC2=CCCCC2)c1	-46
CCN(CC)C(NC(=O)c1ccccc1)C(=O)c1ccccc1 (stereo not given)	0
CC(=Nc1ccccc1)Nc1ccccc1	25
COc1ccc(OCC(=O)Nc2ccc(C)cc2)cc1	-9
COc1ccc(OC)c(NC(=O)CSc2nnc(Cn3c(=O)sc4ccccc43)n2C)c1	-6
Cc1ccc(S(=O)(=O)N2CCC(C(=O)OCC(=O)N3CCc4ccccc43)CC2)cc1	-5
Cc1c(C(=O)NC2=NCCS2)oc2ccccc12	-17
Nc1ccc(N2CCCCC2)cc1N1CCCCC1	-3
COc1ccccc1N1CCN(C(=O)CCn2c(=O)[nH]c3ccsc3c2=O)CC1	-3
Cc1nn(C(=O)N2CCCCC2)c(C)c1CN1C(=O)c2ccccc2C1=O	-8
COc1[nH]c(/N=C/c2ccccc2)c(C#N)c1C#N	53*	HIV RNase H inh-2=5
COc1cc(C2CC(=O)N3CN(c4ccccc4C)CSC3=C2C#N)cc(OC)c1OC (stereo not given)	66*	HIV RNase H inh-2=83*
O=c1ccc(Oc2nc(N3CCCCC3)nc(N3CCCCC3)n2)n[nH]1	-13
CC(C)(C)n1nnnc1C(c1cccnc1)N1CCN(C2CCCCC2)CC1 (stereo not given)	-7
O=C(NCCCc1ccccc1)c1cnc2n(c1=O)CCS2	72*	HIV RNase H inh-2=32
CN(C(=O)c1coc(=O)c2ccccc12)c1ccc(F)cc1	72*	HIV RNase H inh-2=33
SMILES	HIV RNase H inh-1	others
O=S(=O)(c1ccccc1)n1ccc2ccccc21	-112
Cc1cccc(N2CCN(C(=O)Cn3sc4nc(C)cc(C)c4c3=O)CC2C)c1 (stereo not given)	93*	HIV RNase H inh-2=56*
CC1CCCC(C)N1C(=O)CSc1nnc(C2CCCCC2)o1 (stereo not given)	-5
COC(=O)C1C(=O)c2c([nH]c(C(=O)OCC3CCCO3)c2C)CC1C (stereo not given)	-14
CCOC(=O)c1c(NC(=O)CSc2nnc(CNC(=O)c3ccco3)n2C)sc2c1CCC2	-9
O=C(CCn1c(=O)oc2ccccc21)Nc1nccs1	-13
COc1ccc(S(=O)(=O)N2CC3C4C=CC(C4)C3C2)cc1 (stereo not given)	-2
COc1ccc(C2C(C#N)=C(C)NC3=C2C(=O)CC(C)(C)C3)c(OC)c1 (stereo not given)	5
CCCCn1c(SCc2ccc(Cl)cc2)nc2c1c(=O)[nH]c(=O)n2C	54*	HIV RNase H inh-2=1
Nn1c(SCC(=O)Nc2ccc3c(c2)OCO3)nnc1-c1ccncc1	11
COc1ccc(/C(O)=C2/C(=O)C(=O)N(CCCN(C)C)C2c2ccco2)cc1Cl (stereo not given)	-2
C=CCn1c(SCCCc2ccccc2)nc2c1c(=O)[nH]c(=O)n2C	-34
Cc1ccc(-c2nnn(CC(=O)N3CCN(c4nc5ccccc5s4)CC3)n2)cc1	29
CC/C(=C\C(=O)c1cccnc1)Nc1ccc(C)c(C)c1	-24
Cc1cc(OCC(=O)NCCCN2CCOCC2)cc(C)c1Cl	3
O=C(Nn1cnnc1)c1ccccc1CCc1ccccc1	0
COC(=O)c1c(C)oc2ccc(NS(=O)(=O)c3cc(OC)ccc3OC)cc12	-4
Clc1ccccc1-c1nnc2sc(-c3ccc4c(c3)OCO4)nn12	92*	HIV RNase H inh-2=?
CCOCC(=O)N1CCCC(C(=O)OCC)C1 (stereo not given)	-2
COc1cccc(C2C3CN(C)CC=C3C(C#N)=C(N)C2(C#N)C#N)c1OC (stereo not given)	0
CC1CC(C)(C)NC(=O)O1 (stereo not given)	-6
Cc1oc(-c2cccc(Cl)c2)nc1CN1CCCC(C(=O)NC(C)c2ccc3c(c2)OCCO3)C1 (stereo not given)	-8
C=CCn1c(SCC(N)=O)nnc1-c1ccccc1O	-1
CC(c1ccccc1)C1C(C#N)=C(N)SC(N)=C1C#N (stereo not given)	-6
CCC(C)NC(=O)CSc1nc2ccccc2c(=O)n1CCCC(=O)NCC1CCCO1 (stereo not given)	-4
SMILES	HIV RNase H inh-1	others
O=c1ccc2cc3c([nH]c4ccc(Br)cc43)oc-2c1O	88*	HIV RNase H inh-2=58*
Clc1cc2c(c(Cn3cnc4ccccc43)c1)OCOC2	-97
CN(C1=NC(=O)C(CC(=O)Nc2ccc(Br)cc2)S1)c1ccc(O)cc1 (stereo not given)	3
CCOC(=O)N1CC=C2C(C#N)=C(N)C(C#N)(C#N)[C@H](c3ccsc3)[C@H]2C1	6
O=C1C2C3CCCC3=C3CCCC3C2C(=O)N1c1ccccc1 (stereo not given)	11
NC(=O)c1c(NC(=O)C2CCCO2)sc2c1CCC2 (stereo not given)	0
CCOC(=O)c1cc(-c2nnc(SCC(=O)Nc3ccc(F)cc3)o2)c(C)nc1C	70*	HIV RNase H inh-2=2
Fc1ccc(N2CCN(C(c3cccs3)c3nnnn3C3CCCC3)CC2)cc1 (stereo not given)	2
CC1(C)Cc2c(C#N)c(N3CCN(C(=O)c4ccco4)CC3)nc(Cc3ccccc3)c2CO1	8
Cc1ccc(Cn2nnnc2CN2CCC(O)(c3ccccc3F)CC2)cc1	-12
Cc1nc(SCC(=O)NCc2ccco2)c2c(C)c(C)sc2n1	-15
CCOc1ccc(-n2c(C)nc3cc(C(=O)NCc4ccco4)ccc32)cc1	-5
CCn1ncc(C2=NOC(C(=O)NCc3ccccc3)C2)c1C (stereo not given)	50*	HIV RNase H inh-2=26
COc1ccc(C2=Nn3c(nnc3-c3ccccn3)SC2)cc1	-9
CC(C)Sc1nc2c(c(=O)n1C)SC(C)C2 (stereo not given)	-37
CCN(CCNC(=O)CN1CCN(Cc2ccc(Cl)cc2)C1=O)c1ccccc1	0
COC(=O)[C@@H](NC(=O)NCc1ccccc1Cl)C(C)C	-4
CCOC(=O)c1c(C)n(C)c2ccc(OC)c(NC(=O)CN3CCN(C(=O)c4ccco4)CC3)c12	8
O=C(Nc1ccc(-c2noc(-c3cccs3)n2)cc1)c1cccnc1	0
CC(C)(C)c1ccccc1NC(=O)c1ccco1	-4
CC1(C)Cc2[nH]c(=S)c(C#N)cc2CO1	70*	HIV RNase H inh-2=65*
COc1ccc(CC(=O)Nc2ccc(-c3nc4cc(C)ccc4o3)c(O)c2)cc1OC	48
COc1cccc(C2CC(=O)N3CN(c4ccccc4F)CSC3=C2C#N)c1 (stereo not given)	76*	HIV RNase H inh-2=12
CCn1c(SCC(=O)Nc2oc(-c3ccccc3)c(-c3ccccc3)c2C#N)nnc1-c1ccco1	64*	HIV RNase H inh-2=14
CCc1c(C)sc(NC(=O)c2cc(C3CC3)on2)c1C#N	33
SMILES	HIV RNase H inh-1	others
COc1ccc(-c2c(C)oc3cc(O)cc(O)c3c2=O)cc1OC	-15
COc1ccc(NCc2cc3cc(OC)ccc3[nH]c2=O)cc1	56*	HIV RNase H inh-2=1
CC1=C(C#N)C(c2ccc3ncccc3c2)C(C#N)=C(C)N1	-10
CCCn1nnnc1SCC(=O)c1ccc2c(c1)OCCO2	-4
CCOc1ccccc1NC(=O)N1CCC(NC(=O)c2ccccc2C)CC1	1
COC(=O)c1ccccc1NC(=O)NCc1ccco1	-22
COc1ccc(N2C(=O)C3CC(C)=C(C)CC3C2=O)c(OC)c1 (stereo not given)	-1
CCCCCn1c(SCc2cccc(C)c2)nc2c1c(=O)[nH]c(=O)n2C	-6
Cn1c(=O)c2c(nc(SCC(=O)Nc3ccc(N4CCOCC4)c(Cl)c3)n2C)n(C)c1=O	-6
